Bioassay records from PubChem.
Exocytosis inh: lytic granule exocytosis inhibition; 360,000 tested, 0.66% active; inhibition, % at 10 µM; AID 651702; TALL-104 LAMP-1 surface exposure, flow cytometry; cells stimulated with thapsigargin and PMA;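 active means inhibition above about 55%, limit read from the data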
ABCB6 inh MLPCN: blocks the human ABCB6 transporter; Q9NP58; K562-ABCB6 porphyrin accumulation, flow cytometry, 1 h; hits give low values; fluorescence ratio to DMSO, % at 10 µM; 360,000 tested, 0.19% active; AID 602162;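 active means fluorescence ratio to DMSO below 75%, the collection mean minus 3 SD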;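 further: signal is porphyrin accumulated inside mitochondria; lower ratio means ABCB6 inhibition with less porphyrin fluorescence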
CaV13 FRET inh: Disruptors of the CACNA1D IQ motif to Ca2+-dependent inactivation inhibitor domain association, primary screening, Förster resonance energy transfer in intact living …. 340,000 tested, 0.098% active. AID 743397. inhibition, % at 12.3 µM. HEK cells, CFP/YFP FRET ICDI-IQ, plate reader, 10 min; percent FRET-ratio fall versus neutral wells;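 active means mean replicate inhibition of at least 30% and at least 1% of replicates passing that level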
VLA-4 inh: inhibition in a human VLA-4 binding assay | inhibition, % (about 7 µM as worked out from the volumes in the protocol) | VLA-4 expressing cells, ligand binding flow cytometry | 330,000 tested, 0.2% active; in the data active means inhibition above about 50%
Each line names hits and unclear results; the compound was inactive in the other large screens; ! = not confirmed by another sample. Only some compounds are listed: those with a hit (about 1.1% of all), similar ones and a draw of the others.

COc1ccccc1Nc1ncnc2c1cnn2-c1cccc(C)c1	none
ClC1(Cl)CC1Cn1cnc2ccccc21 (stereo not given)	none
CC1(C(=O)NS(=O)(=O)c2ccc(Cl)cc2)CCN1C(=O)c1ccccc1 (stereo not given)	none (no result: VLA-4 inh)
Cc1ccccc1/C=N/Nc1ccnc2cc(Cl)ccc12	Exocytosis inh 76.2
COc1cccc(CN(C)C(=O)c2ccc(COc3ccc(Cl)cc3)cc2)c1OC	none
CC(=O)C(=Nc1ccc(Cl)cc1Cl)NNc1cccc(Cl)c1	Exocytosis inh 85 (no result: CaV13 FRET inh)
Cc1ccc(-c2nnc(Nc3ccc(O)cc3)c3ccccc23)cc1S(=O)(=O)NCCO	none
CCOC(=O)N1CCC(NC(=O)C2CCN(Cc3nc(-c4ccc(CC)cc4)oc3C)CC2)CC1	none (no result: VLA-4 inh)
C=C(C)C(=O)Nc1cccc(C2=NOC3(C2)C[C@@H](C(N)=O)N(C(=O)c2cc([N+](=O)[O-])cc([N+](=O)[O-])c2)C3)c1 (stereo not given in full)	Exocytosis inh 64
O=C(Nc1ccc(F)c(Cl)c1)C1CCCN(C2=NS(=O)(=O)c3ccccc32)C1 (stereo not given)	none
CCc1cccc(C)c1NC(=S)NCc1ccc2c(c1)cc(C)n2C	CaV13 FRET inh 57
CC(C)(C)OC(=O)NCCCCCNC(=O)c1[nH]cnc1C(=O)N[C@@H](CCCCNC(=O)OC(C)(C)C)C(=O)OC(C)(C)C	ABCB6 inh MLPCN 67.0 (no result: CaV13 FRET inh)
Cc1ccc(C(=O)N2CCC(C(=O)NC3CCCCCC3)CC2)cc1	none
CC(=O)N1CCN(c2ccc(N3CCN(C(C)=O)[C@H](C)C3)c(C)c2)[C@@H](C)C1	none (no result: Exocytosis inh, ABCB6 inh MLPCN, VLA-4 inh)
CCc1ccc(-c2nc(SCC(=O)N(CC)C3CCS(=O)(=O)C3)n[nH]2)cc1 (stereo not given)	none
CCc1cc2c(nc1CC)CCCN2S(=O)(=O)c1cccs1	none (no result: Exocytosis inh, ABCB6 inh MLPCN, VLA-4 inh)
CC(NCc1ccc(OCc2ccc(Cl)cc2)cc1)C(O)c1ccccc1 (stereo not given)	Exocytosis inh 67.2
Cc1cccc(CS(=O)(=O)c2ncc(Cl)c(C(=O)NCc3ccc4c(c3)OCO4)n2)c1	Exocytosis inh 64
C[C@@H]1C=CCCO[C@]12C(=O)N(Cc1ccccc1C(F)(F)F)c1cccc(Br)c12	none (no result: Exocytosis inh, ABCB6 inh MLPCN, VLA-4 inh)
O=C(O)c1ccc(NC2=C/C(=N/S(=O)(=O)c3ccccc3)c3ccccc3C2=O)cc1	Exocytosis inh 58 (no result: VLA-4 inh)
COc1ccc(C2CC(=O)C(c3cccc(OC)c3)=CN2Cc2ccccc2)cc1 (stereo not given)	none (no result: Exocytosis inh, ABCB6 inh MLPCN, VLA-4 inh)
Cc1ccc(C)c(NC(=O)C2(C)CCN2C(C)C)c1 (stereo not given)	none (no result: VLA-4 inh)
Nc1ccn([C@@H]2O[C@H](C(=O)N[C@H](Cc3ccccc3)C(=O)NCC(=O)N3CCOCC3)[C@@H](O)[C@H]2O)c(=O)n1	none (no result: Exocytosis inh, ABCB6 inh MLPCN, VLA-4 inh)
COc1ccc(C(=O)NCC2CCN(C(=O)C(=O)c3cc4ccccc4o3)CC2)c(OC)c1	none (no result: Exocytosis inh, ABCB6 inh MLPCN, VLA-4 inh)
CC(C)C(=O)Nc1sc2c(c1C(N)=O)CCN(Cc1ccccc1)C2	CaV13 FRET inh active
CNc1ccc(Br)cc(C(=O)/C=C/c2ccc(Cl)cc2Cl)c1=O	Exocytosis inh 100.1
COc1ccccc1CNC(=S)NC1CCCC1	ABCB6 inh MLPCN 69.0
Cc1cccc(N2CCN(C(=S)Nc3ccc4nc(N5CCN(C)CC5)cc(C)c4c3)CC2)c1C	Exocytosis inh 63 (no result: VLA-4 inh)
COC(=O)c1cc(S(=O)(=O)NCC2CCN(C(=O)C(=O)c3cc4ccccc4o3)CC2)cs1	none (no result: Exocytosis inh, ABCB6 inh MLPCN, VLA-4 inh)
CCc1ccc(S(=O)(=O)/N=C2\C=C(Nc3cccc(C(=O)O)c3)C(=O)c3ccccc32)cc1	none
O=C(CCc1nc(-c2ccc(Cl)cc2)no1)NC1CCCCC1	none
Oc1[nH]c2ccc(Br)cc2c1N=NC(=S)Nc1ccc(F)cc1	none
O=C(CCc1c[nH]c2ccccc12)Nc1ccc(Nc2ccccc2)cc1	none (no result: Exocytosis inh, ABCB6 inh MLPCN, VLA-4 inh)
COc1cccc(-c2cnc3c(NC(C)=O)cc(-c4cc(OC)c(OC)c(OC)c4)cn23)c1	none (no result: VLA-4 inh)
CC(C)/C=C1\CC/C(=C\c2ccc(N(C)C)cc2)C1=O	Exocytosis inh 56
Cc1cc(C)c(O)c(-c2cc(C(=O)NCCc3ccc(S(N)(=O)=O)cc3)[nH]n2)c1	Exocytosis inh 63
Cc1cc(C)cc(OCc2ccc(C(=O)O)o2)c1	none
CCN1CCc2c(sc(NC(=O)Cc3ccccc3)c2C(N)=O)C1	ABCB6 inh MLPCN inconclusive
NC(=O)c1c(NC(=O)c2ccccc2)sc2c1CCN(Cc1ccccc1)C2	CaV13 FRET inh active
Cc1ccc(-c2nc(=S)c3c(n2Cc2ccco2)CCCC3)cc1	none (no result: VLA-4 inh)
CN(C)CCN(C(=O)/C=C/c1cccs1)c1nc2c(F)cc(F)cc2s1	Exocytosis inh 64.8
Cc1c(Cl)cccc1NC(=O)CCCN1C(=O)CCC1=O	none
CCOc1cc(/C=C2/C(=O)ON=C2C)ccc1OCc1ccccc1F	Exocytosis inh 78
O=C(Nc1ccc(C(O)(C(F)(F)F)C(F)(F)F)cc1)c1ccc(Cl)c([N+](=O)[O-])c1	Exocytosis inh 64
CN1CCN(CC(=O)N2CCn3c4c(c5cc(C6CCCCC6)ccc53)CCCC42)CC1 (stereo not given)	Exocytosis inh 77 (no result: CaV13 FRET inh)
COc1ccc2c3c(cccc13)C(=O)CC2	none
COc1ccc(OCc2n(CC(=O)OC3CC(C)CCC3C(C)C)c3ccccc3[n+]2C)cc1 (stereo not given)	Exocytosis inh 64
CNc1nc(-c2ccccc2)cc(C)c1S(C)(=O)=O	none
O=C(COC(=O)c1cc(S(=O)(=O)N2CCCCC2)ccc1N1CCOCC1)c1ccccc1Cl	CaV13 FRET inh 64 (no result: VLA-4 inh)
Cc1ccccc1-c1nc2ccccc2c(=O)n1/N=C/c1ccccc1[N+](=O)[O-]	Exocytosis inh 67
COc1cc(NS(=O)(=O)c2ccc(NC(C)=O)cc2)nc(OC)n1	none
CCc1cc2c(nc1CC)CCCN2S(=O)(=O)c1ccc(OC)cc1	none (no result: Exocytosis inh, ABCB6 inh MLPCN, VLA-4 inh)
C#CCN(C[C@H]1[C@H](OC(=O)Nc2cccs2)[C@H](OC(=O)Nc2cccs2)CN(C(=O)OC(C)C)N1C(=O)OC(C)C)S(=O)(=O)c1ccc(C)cc1	none (no result: Exocytosis inh, ABCB6 inh MLPCN, VLA-4 inh)
CCOc1ccc(NC(=S)N2CCC(C(N)=O)CC2)cc1	none
COc1nc(N)nc(NC(=O)c2cccs2)c1N=O	Exocytosis inh 105.0
COc1ccccc1CNCC(O)Cn1c2ccccc2c2ccccc21 (stereo not given)	Exocytosis inh 87
COC1=CC(=O)C=C(OC)C1=O	Exocytosis inh 78 (no result: VLA-4 inh)
Cc1ccc(Oc2ccccc2/C=C2\SC(=O)N(C)C2=O)cc1	ABCB6 inh MLPCN 74
CCOc1ccc2nc(NCCCNS(=O)(=O)c3ccc(F)cc3)c(C#N)cc2c1	CaV13 FRET inh 33
COc1ccc2o/c(=N\O)c(C(=O)Nc3ccccc3OC)cc2c1	Exocytosis inh 64 (no result: CaV13 FRET inh)
COc1cccc(NC(=O)Cc2ccccc2)c1	none
COc1ccccc1OCCCn1cc(C#N)c2ccccc21	none (no result: CaV13 FRET inh)
CCc1ccc2c(c1)Sc1ccccc1CC2N1CCN(C)CC1 (stereo not given)	Exocytosis inh 58
